Screening results as filed in PubChem BioAssay.
The list is not random: actives were taken first. Their share in the collection is about 4.9%.
Calb FLC: affects C. albicans growth with fluconazole. growth inhibition, % (no concentration beside the values). 300,000 tested, 0.57% active. AID 1979. C. albicans CaCi-2 (fluconazole-resistant clinical isolate) + fluconazole, Alamar Blue growth, 48 h;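 active means growth inhibition above about 58% in most replicates, limit read from the data, passing the limit was not always enough; inconclusive means exactly half the replicates above a set limit; inactive means most replicates below a set limit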;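 further: all wells also contain fluconazole at 8 µg/ml as a sub-toxic cotreatment; 0% = median of DMSO wells and 100% = median of geldanamycin control wells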
Beta cell apopt: blocks beta cell apoptosis | 300,000 tested, 0.8% active | AID 435005 | INS-1E cytokine-induced death, ATP luminescence, 48 h; percent of positive-control rescue, neutral wells zero | protection from apoptosis, % (test concentration not listed);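 active means Every replicate reaches about 75%, or at least half do and their mean reaches it too, limit read from the data; inconclusive means At least half of replicates reach the limit but their mean does not; inactive means Under half of replicates reach the limit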;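 further: 0% = cytokine-treated negative control wells and 100% = positive control rescue; higher means more ATP so stronger rescue from cytokine killing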
Mdm2 MdmX PPI: inhibitors of human Mdm2/MdmX interaction; SaOS-2 split-luciferase Mdm2/MdmX complementation, luminescence; inhibition, % at 8 µM; 330,000 tested, 3% active; AID 485346;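 active means inhibition of at least 50% at 8 µM in the primary screen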
PP1 inh: counter-screen for PP5 inhibitors: inhibitors of human PP1-alpha; purified PP1alpha, OMFP fluorescence; P62136; inhibition, % at 6.7 µM; 320,000 tested, 0.9% active;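 active means inhibition above the mean inhibition of all tested compounds plus 3 SD, computed separately for each screening campaign, cut at about 15% in these data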
Target sequence (P62136 whole entry, looked up): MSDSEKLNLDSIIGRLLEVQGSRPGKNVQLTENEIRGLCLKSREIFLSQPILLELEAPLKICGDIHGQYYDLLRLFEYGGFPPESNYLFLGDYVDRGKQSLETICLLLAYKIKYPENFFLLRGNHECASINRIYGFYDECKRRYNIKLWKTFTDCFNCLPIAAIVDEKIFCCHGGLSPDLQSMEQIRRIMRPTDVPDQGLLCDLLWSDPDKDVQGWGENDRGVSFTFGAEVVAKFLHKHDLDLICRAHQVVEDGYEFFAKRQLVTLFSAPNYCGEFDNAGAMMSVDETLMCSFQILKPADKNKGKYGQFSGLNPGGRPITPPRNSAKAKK
PP5 primary: PP5 (human) phosphatase inhibition; AID 1987; purified PP5c, OMFP substrate fluorescence; 320,000 tested, 0.18% active; inhibition, % at 6.7 µM;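 active means inhibition above the campaign's mean inhibition across all tested compounds plus 3 SD, cut at about 9.5% in these data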;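 further: 0% = DMSO only and 100% = 100 µM cantharidin control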
CSC inhib: cancer stem cell inhibition; cancer stem cell-like cells viability, luminescence; AID 2717; 300,000 tested, 1.1% active; inhibition, % at 7.5 µM; in the data active means inhibition above about 75%; inconclusive means no clear call, values can overlap the other calls; tested in HMLE shEcad cells
The depositor's hits bear a star; ? = inconclusive; . = no result shown.

SMILES | Calb FLC | Beta cell apopt | Mdm2 MdmX PPI | PP1 inh | PP5 primary | CSC inhib
COc1cc2nc(Nc3ccc(F)cc3)nc(N)c2cc1OC | -1 | -2 | 0 | 2 | 6 | 11
Cc1cccc(C)c1OCC(=O)NNC(=S)NC(=O)C1CC1 | 76* | 32 | 26 | -1 | 2 | 12
CCc1nnc(NC(=O)c2ccc(S(=O)(=O)N3CCCC(C)C3)cc2)s1 (configuration not stated) | -5 | -9 | 16 | -1 | 2 | .
O=C(O)c1cc(O)c2c(c1)[C@H]([C@H]1c3cc(C(=O)O)cc(O)c3C(=O)c3c(O[C@@H]4O[C@H](CO)[C@@H](O)[C@H](O)[C@H]4O)cccc31)c1cccc(OC3O[C@H](CO)[C@@H](O)[C@H](O)[C@H]3O)c1C2=O (some centres not stated) | -5 | 6 | 2 | 86* | 9 | 17
C/C(=N\Nc1cc(N2CCCCC2)nc(C)n1)c1ccc(Br)cc1 | 0 | 60 | 39 | 1 | 5 | 105*
Cc1cc(C(=O)COC(=O)CC2Sc3ccccc3NC2=O)c(C)n1-c1ccc(Br)cc1 (configuration not stated) | 3 | 7 | 23 | 17* | 0 | -22
COc1ccc(C(=O)/C=C/c2ccc(OCc3ccccc3)cc2)cc1CSCC(=O)O | -9 | 3 | 5 | . | . | 79*
Cc1cccc(N(C(=O)CNC(=O)c2ccco2)C(C(=O)NC2CCCCC2)c2cccnc2)c1 (configuration not stated) | 4 | 1 | -12 | -1 | 2 | -16
CC(=O)N1CCN(CC(C)(C)NS(=O)(=O)c2ccccc2)CC1 | . | -4 | -10 | . | . | -5
CC(C)CN(C(=O)COC(=O)C12CC3CC(CC(Cl)(C3)C1)C2)c1c(N)n(Cc2ccccc2)c(=O)[nH]c1=O | 11 | 81* | 29 | -6 | -3 | -16
O=S(=O)(NCCN1CCOCC1)c1cc(Cl)c(Cl)cc1Cl | 1 | . | -9 | -1 | -1 | -12
Cc1oc(C(C)(C)C)cc1C(=O)NC1CCN(Cc2ccccc2)CC1 | -26 | 4 | 10 | -3 | -3 | 16
CCCn1c(C)cc(C(=O)CN2C(=O)c3ccccc3C2=O)c1C | -8 | 2 | 21 | -1 | -2 | -18
Nc1ncn([C@H]2C[C@H](O)[C@@H](CO)O2)c(=O)n1 | -3 | 14 | 20 | -2 | 0 | 8
Cn1nc(C(=O)OCC(=O)Nc2ccc(S(N)(=O)=O)cc2)c2ccccc2c1=O | -2 | -8 | 1 | -8 | 1 | 4
CCOc1ccc2nc(NC(=O)CSc3nc(-c4ccccc4)c(C#N)c(=O)[nH]3)sc2c1 | 27 | . | 7 | . | . | .
O=C(NCCC1=CCCCC1)C(=O)NCC1OCCCN1S(=O)(=O)c1ccc(F)cc1 (configuration not stated) | 3 | -2 | 8 | -8 | 2 | 8
CC(=O)Oc1ccc(C(=O)Nc2cccc(C(=O)NC(C)(C)C)c2)cc1 | -11 | -5 | 24 | -1 | 2 | -14
C=CCn1c(O)c(N=NC(=S)Nc2ccc(OC)cc2)c2ccccc21 | 108* | 12 | . | 9 | 7 | 26
CCOc1cc(C2C(C#N)=C(N)OC(C)=C2C(C)=O)cc(Br)c1O (configuration not stated) | -33 | 4 | 3 | 0 | 2 | -8
COC(=O)c1[nH]c2cc(C)ccc2c1NC(=O)CN1CCc2cc(OC)c(OC)cc2C1 | 100* | -8 | 28 | 0 | 1 | -2
CC(=O)Nc1ccccc1/C=C/c1ccc2c(C)cc(C)c(O)c2n1 | 109* | 37 | 32 | 6 | 3 | 0
CCN(Cc1ccccc1)C(=O)c1[nH]c2ccc(OC)cc2c1C | 0 | . | -16 | . | . | .
O=[N+]([O-])c1ccc(N/N=C/c2cccnc2)cc1 | -18 | 7 | -42 | 2 | 2 | 21
COc1ccc(/C=C/C(=O)N(c2ccccn2)C2CCCCC2)cc1OC | 83* | 5 | -2 | 3 | -1 | -1
SMILES | Calb FLC | Beta cell apopt | Mdm2 MdmX PPI | PP1 inh | PP5 primary | CSC inhib
Cc1ccc(-n2c(-c3ccc(Br)cc3)c[n+]3c2CCc2ccc4cccnc4c2-3)cc1 | 99* | 133* | . | 25* | 2 | 64
COc1ccc(NC2CCCN(C(=O)CCC(=O)c3ccc(F)cc3)C2)cc1 (configuration not stated) | 9 | 0 | 1 | -1 | 5 | -17
CCOc1ccc(-n2nc3c(Cl)nnc(C)c3c2C)cc1 | 3 | 3 | 19 | 1 | 0 | -17
CCc1ccc(S(=O)(=O)NCCc2cn3ccc(C)cc3n2)s1 | 9 | 0 | -23 | -4 | -1 | -17
O=C(O)c1ccc(Cn2c(SCc3cc(=O)n4cc(Br)ccc4n3)nc3ccsc3c2=O)cc1 | 112* | 1 | -11 | -3 | 0 | 8
Cc1nc2ccccc2n1/N=C/c1ccc([N+](=O)[O-])s1 | 25 | 109* | 34 | -2 | 5 | 47
